For 40 compounds, growth results are on record in PubChem BioAssay (NCI).

The structures appear in SMILES notation. Values joined by “and” are separate entries in the source; they are usually repeats but may differ in a detail not shown here. Equal entries are not always repeated. Compounds without any hit were thinned out: in the full panel of roughly 83,000, 20% have a hit.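 Negative percent growth values reflect cell death: -40 means 40% of the cells present at the start died, and -100 means all died.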 Active and inactive are the calls of the source. Where a SMILES comes first, the peptide text is derived from it.

In the experiment the test system is LOX IMVI melanoma. As to the kind of experiment: NCI-60 one-dose screen, 48 h (100 = growth as untreated, 0 = no growth, -100 = all killed). Conditions: 10 µM unless noted. As to the method: Growth inhibition of the LOX IMVI human tumor cell line is measured as a screen for anti-cancer activity. Cells are grown in 96 well plates and exposed to the test compound for 48 hours. Compounds are tested at a single concentration, which is 10^-5 M for most compounds. The reported endpoint is percent growth (GI% or GIPRCNT), where numbers from 0 - 100% represent growth inhibition, and numbers from -100% - 0 represent cell death. For example, a value of 40 represents 60% growth inhibition. A value of 0 means no net growth occurred over the course of the experiment. A value of -40 indicates 40% of cells at the beginning of the experiment died by the end of the experiment. A value of -100 means all cells are dead at the end of the experiment.
NCI-60 Human Tumor Cell Lines Screen was performed using the standard one-dose NCI protocol, which is described in more detail at https://dtp.cancer.gov/discovery_development/nci-60/default.htm.
Compounds with GIPRCNT values below 10 were considered active. Activity score was based on GIPRCNT using the following formula: […]
Score is 0 for GIPRCNT values of 100 or above, 50 for GIPRCNT values of 0, and 100 for GIPRCNT values of -100.
With `Cc1cc(-c2ccc(N=Nc3ccc4c(S(=O)(=O)O)cc(S(=O)(=O)O)c(N)c4c3O)c(C)c2)ccc1N=Nc1ccc2c(S(=O)(=O)O)cc(S(=O)(=O)O)c(N)c2c1O`, the growth was 96.9% (inactive).

On to `O=C1c2c(O)ccc(O)c2C(=O)c2c(NCCNCCO)ccc(NCCNCCO)c21`, for which the growth was -66.4% (active) and -76.2% (active).

Regarding `CC(C)NCC(O)c1ccc(O)c(O)c1` (stereo not given), the growth was 94.2% (inactive) and 111% (inactive) and 95.4% (inactive).

Turning to `CC(=O)Nc1ccc(S(N)(=O)=O)cc1`, the growth was 98% (inactive) and 92.1% (inactive).

`C/C(=C\c1ccccc1)c1ccccn1`: the growth was 112% (inactive).

`O=[N+]([O-])c1cccc(SSc2cccc([N+](=O)[O-])c2)c1`: the growth is 100% (inactive).

Take `OCCN1CCCCCCC1`: the growth was 103% (inactive).

`O=C(O)CCCl`: the growth was 104% (inactive).

Turning to `O=CN1CCCCC1`, the growth is 96.6% (inactive).

For `CC1=C/C(O)CC(=O)Cc2nc(co2)C(=O)N2CCC=C2C(=O)OC(C(C)C)C(C)/C=C\C(=O)NC/C=C\1` (stereo not given), the growth was 59.6% (inactive).

In the case of `CC1(C)COC(=S)N1`, the growth was 99.9% (inactive).

In the case of `CC(C)C(C)(C)c1ccc(O)cc1`, the growth is 98.4% (inactive).

Turning to `N#CC(C#N)N=Nc1ccc(Cl)cc1`, the growth was 53.5% (inactive).

Regarding `O=C1OC(C(O)C(O)CO)C(O)=C1O` (stereo not given), the growth is 104% (inactive) and 99.2% (inactive).

With `CN1CNC(=O)NC1`, the growth is 99.6% (inactive) and 95.4% (inactive).

Regarding `Nc1ccc2c(O)cc(S(=O)(=O)O)cc2c1`, the growth is 92.8% (inactive).

Take `OC1COC(OCc2ccccc2)C(O)C1O` (stereo not given): the growth is 94% (inactive).

In the case of `Cc1ccc(S(=O)(=O)c2ccccc2)cc1`, the growth was 21% (inactive).

With `CN(C)c1ccc(/C=C\C(=O)c2ccccc2)cc1`, the growth was 84.5% (inactive) and 75.6% (inactive) and 77.4% (inactive).

`CCCCOc1ccc(Nc2cc(Cl)ccc2C(=O)O)cn1`: the growth was 107% (inactive) and 90.5% (inactive).

Take `NC1CCC(C(=O)O)CC1` (stereo not given): the growth was 107% (inactive) and 96.2% (inactive).

In the case of `CC1CCC2(OC1)OC1CC3C4CC=C5CC(O)CCC5(C)C4CCC3(C)C1C2C` (stereo not given), the growth was 91.2% (inactive).

On to `Nc1cc(N)c(N)cc1N`, for which the growth is -93.8% (active).

Turning to `CC(C)(O)C(=O)O`, the growth is 101% (inactive).

Turning to `Fc1ccc([I+]c2ccc(F)cc2)cc1`, the growth is 47.9% (inactive).

For `CC(C)NC(=O)N/C=C(\C#N)C(N)=O`, the growth is 97.2% (inactive).

For the compound `Cl`, the growth is 97% (inactive).

For the compound `CCCCOC(=O)/C=C\C(=O)NC(N)=O`, the growth was 79.1% (inactive).

With `Cn1cnc([N+](=O)[O-])c1Sc1ncn[nH]1`, the growth is 93.1% (inactive).

On to `c1ccc(CNCCNCc2ccccc2)cc1`, for which the growth was 110% (inactive).

As to `COc1ccc(Nc2ccc3ccccc3c2)cc1`, the growth is 74.2% (inactive).

For the compound `O=c1[nH]cnc2c1ncn2C1OC(CO)C(O)C1O` (stereo not given), the growth was 101% (inactive) and 103% (inactive) and 91.7% (inactive).

Regarding `Brc1ccc(SSc2ccc(Br)cc2)cc1`, the growth was 3.5% (active).

For `Cc1cc2ccccc2cn1`, the growth is 102% (inactive) and 99.7% (inactive).

`NC(Cc1ccccc1)C(=O)NC(Cc1ccccc1)C(=O)O` (stereo not drawn) (H-Phe-Phe-OH; configuration not given here): the growth was 95.3% (inactive) and 103% (inactive).

Regarding `CC(=O)OC(C)C(=O)NCC(C)O` (stereo not given), the growth is 101% (inactive).

For the compound `O=C1OC(c2ccccc2)=N/C1=C\c1ccccc1`, the growth is 98.1% (inactive).

As for `CCCCCCCCCCCCCCCCC(C(=O)O)C(O)(CC(=O)O)C(=O)O` (stereo not given), the growth was 106% (inactive) and 0.982% (active).

As for `Nc1ncnc2c1ncn2C1OC(COP(=O)(O)O)C(O)C1O` (stereo not given), the growth was 108% (inactive).

As for `Cc1cc(-c2cc(C)c(O)c(C)c2)cc(C)c1O`, the growth is 76.8% (inactive).
